± gives the standard deviation of the averaged measurements. Whole data set: some 33,000 sequences, median “E-score (dimensionless, -0.5 to 0.5)” near -0.049, cut for the highest 2% near 0.37. The full list was thinned out, with the highest values kept by preference.
The sequences below were run on T1, PmTbr T-box DNA-binding domain (GST fusion) (assay: PBM E-score of 8-mer (E-score (dimensionless, -0.5 to 0.5)); Tbr is Tbrain of the sea star Patiria miniata (Pm) or the sea urchin Strongylocentrotus purpuratus (Sp); higher = stronger binding preference). Conditions: the construct has about 5 more residues each side.
T1 sequence: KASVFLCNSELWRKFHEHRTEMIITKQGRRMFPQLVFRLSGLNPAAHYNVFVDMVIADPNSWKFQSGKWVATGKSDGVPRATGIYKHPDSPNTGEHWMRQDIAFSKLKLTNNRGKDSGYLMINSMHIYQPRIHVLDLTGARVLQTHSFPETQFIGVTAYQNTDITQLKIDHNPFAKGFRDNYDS
Description: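 Universal protein-binding microarray (Agilent AMADID 016060, 60-bp probes with a 35-bp variable region) incubated with 200 nM GST-fused Patiria miniata Tbr T-box DNA-binding domain (residues 272-466) in PBS pH 7.5. Scored for every ungapped 8-mer (given with its reverse complement) by the Universal PBM Analysis Suite as E-score (modified Wilcoxon-Mann-Whitney enrichment, range -0.5 to 0.5; >0.45 counts as bound) and Z-score of median probe intensity. Two replicate arrays (datasets 1 and 2).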
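Further: 200 nM protein in PBS on universal arrays averaged over duplicate arrays.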

Row | Sequence | PBM E-score of 8-mer
1 | ATCCCAAG | -0.275 ± 0.07
2 | GATGCACC | -0.0938 ± 0.034
3 | AAACCAAC | -0.0437 ± 0.062
4 | CATGTCAC | 0.352 ± 0.0093
5 | CATCCTCA | -0.0261 ± 0.11
6 | AGACCTCT | -0.301 ± 0.015
7 | AACCTAAC | 0.0221 ± 0.052
8 | CGCACTAG | 0.167 ± 0.021
9 | ACGATAAA | 0.122 ± 0.051
10 | ATTCGCGA | 0.389 ± 0.0025
11 | AATAAGGT | 0.0297 ± 0.12
12 | CAGCGATA | 0.0152 ± 0.0054
13 | CGGTGTTC | -0.0289 ± 0.062
14 | CACCTAGG | 0.436 ± 0.01
15 | CCAAGTGA | 0.146 ± 0.01
16 | AATTGGTC | -0.139 ± 0.051
17 | CCCTAGGG | -0.16 ± 0.025
18 | ACACATAA | 0.251 ± 0.0089
19 | AGAGTGAA | 0.0596 ± 0.056
20 | GATATCAC | 0.331 ± 0.021
21 | CGTCACAC | 0.433 ± 0.017
22 | ACTAAACT | -0.221 ± 0.1
23 | CCACCTGA | 0.172 ± 0.044
24 | GTCGCACA | 0.353 ± 0.025
25 | TTAGTAAA | -0.0101 ± 0.081

Row | Sequence | PBM E-score of 8-mer
26 | AAGTGTTG | 0.437 ± 0.006
27 | ACCACCTG | 0.262 ± 0.056
28 | CATAGATA | -0.161 ± 0.051
29 | CACCTAAA | 0.368 ± 0.0085
30 | GGGACACC | 0.216 ± 0.077
31 | AGGGATAA | -0.203 ± 0.032
32 | GTTGCTCA | 0.0245 ± 0.051
33 | GTTCCGGA | -0.29 ± 0.027
34 | TAGGTGCA | 0.22 ± 0.024
35 | CTGACAGC | 0.289 ± 0.011
36 | GTGTCAAA | 0.448 ± 0.0094
37 | AGAGTACC | -0.132 ± 0.064
38 | CACACGTG | 0.376 ± 0.019
39 | ACACGTGT | 0.403 ± 0.023
40 | AGCGTGTC | 0.174 ± 0.034
41 | ATGGTGAG | 0.223 ± 0.0051
42 | ACTTAAAG | 0.0623 ± 0.041
43 | ACAGTGTG | 0.324 ± 0.025
44 | TGTTTGAA | 0.112 ± 0.0038
45 | CACAGTCC | 0.0117 ± 0.032
46 | CCACTTGC | 0.158 ± 0.056
47 | CCCGATTA | 0.0524 ± 0.024
48 | AAGTGTGG | 0.3837 ± 0.00044
49 | CTAGTGCA | 0.173 ± 0.0046
50 | ACATTTCA | 0.125 ± 0.0075

Row | Sequence | PBM E-score of 8-mer
51 | CGGTGCTA | 0.321 ± 0.0088
52 | CACAGGTA | 0.163 ± 0.029
53 | ATAGCTCC | -0.134 ± 0.022
54 | ACACTTTG | 0.404 ± 0.014
55 | TCGTTTCA | 0.145 ± 0.031
56 | GTTAAACA | 0.00153 ± 0.043
57 | CACGTGTC | 0.385 ± 0.0079
58 | GGTTAACA | 0.255 ± 0.026
59 | CACCTCGC | 0.458 ± 0.0073
60 | CACACTGA | 0.2581 ± 0.00048
61 | CGGTATAC | -0.0592 ± 0.023
62 | GGTGTTAC | 0.4752 ± 0.00012
63 | ACTGTCAC | 0.392 ± 0.018
64 | TCCTATAA | -0.189 ± 0.068
65 | ACCACCAC | 0.0224 ± 0.049
66 | GCGGTAAC | -0.0299 ± 0.029
67 | TACCTCAA | -0.132 ± 0.028
68 | CACCTGGC | 0.427 ± 0.007
69 | AGTCGCAC | 0.395 ± 0.026
70 | GGTTAGCA | 0.314 ± 0.027
71 | AACACCTT | 0.4857 ± 0.0013
72 | AGTTCACA | 0.395 ± 0.0064
73 | CACACATG | 0.352 ± 0.0023
74 | TCACCACA | 0.204 ± 0.054
75 | CAGCGCTG | 0.0573 ± 0.064

Row | Sequence | PBM E-score of 8-mer
76 | CCGAAGTA | -0.302 ± 0.021
77 | CTAGCACA | 0.327 ± 0.024
78 | GTGTCGAA | 0.38248 ± 9.9e-05
79 | GTGTTACA | 0.386 ± 0.013
80 | ATGGCGGA | -0.225 ± 0.027
81 | AACGTGTC | 0.4102 ± 0.0015
82 | CTAGGTGA | 0.398 ± 0.014
83 | AAGAGGTC | -0.101 ± 0.02
84 | AGGTGGTC | -0.0579 ± 0.012
85 | CAAATGTC | 0.0249 ± 0.12
86 | ATGTCATC | -0.0845 ± 0.035
87 | AACTTAGA | -0.157 ± 0.055
88 | CAAGGTAA | 0.00125 ± 0.13
89 | AACCTATC | -0.165 ± 0.17
90 | AACACCGC | 0.287 ± 0.0081
91 | ACGGTGAC | 0.285 ± 0.0079
92 | GGATACCC | -0.327 ± 0.049
93 | TGTGACAA | 0.42 ± 0.028
94 | ACATCCGG | -0.0734 ± 0.061
95 | ATGATAAC | 0.0197 ± 0.036
96 | GGTGAGGA | 0.364 ± 0.018
97 | GCCATTAC | -0.169 ± 0.06
98 | GTCAACAC | 0.427 ± 0.012
99 | CCCACTCC | -0.0608 ± 0.036
100 | GTCACAAA | 0.118 ± 0.066

Row | Sequence | PBM E-score of 8-mer
101 | ATTAACAG | 0.143 ± 0.048
102 | ACACGTTG | 0.374 ± 0.0049
103 | GTGTCGGA | 0.394 ± 0.015
104 | ACTAGCAG | -0.0294 ± 0.074
105 | CTCACATA | 0.0666 ± 0.017
106 | GACACATC | 0.372 ± 0.0069
107 | ACTTGGAA | -0.1519 ± 0.00037
108 | CGGAGTCC | -0.183 ± 0.043
109 | GCCGCTGA | -0.113 ± 0.074
110 | GCGAGAAA | 0.356 ± 0.034
111 | TACTTTCA | 0.0461 ± 0.077
112 | CCCACAGG | 0.0869 ± 0.067
113 | ACGGCCAT | -0.105 ± 0.12
114 | GTCACCCA | 0.259 ± 0.056
115 | ATGTCAGC | 0.00315 ± 0.0099
116 | TCGGACAA | -0.0104 ± 0.018
117 | TGTCGACA | 0.371 ± 0.0078
118 | CGTGCGCA | 0.0827 ± 0.019
119 | ACGTGTGA | 0.4818 ± 0.0022
120 | GTGTCAGA | 0.3931 ± 0.00061
121 | ATCAGTGG | -0.0659 ± 0.059
122 | ACGTGACA | 0.385 ± 0.023
123 | GATATAAC | 0.115 ± 0.0035
124 | CATCGCGA | 0.15 ± 0.043
125 | AGTTGTCG | 0.309 ± 0.0099

Row | Sequence | PBM E-score of 8-mer
126 | AGTGCTAC | 0.276 ± 0.031
127 | ACCGAATG | -0.119 ± 0.0097
128 | TCTATCCA | -0.354 ± 0.0079
129 | ATGCCAAC | 0.0888 ± 0.00082
130 | GAGACAGC | 0.0107 ± 0.051
131 | AGGTGCGG | 0.434 ± 0.011
132 | AGGTGAGA | 0.486 ± 0.0024
133 | ACTTCGAC | 0.14 ± 0.024
134 | CCGTGAAA | 0.222 ± 0.019
135 | AGCCTCCT | -0.194 ± 0.057
136 | AACACCGG | 0.155 ± 0.04
137 | ATCGTCAA | 0.0469 ± 0.0067
138 | GTCAAAAA | 0.0926 ± 0.056
139 | ATCGTCAC | 0.403 ± 0.0068
140 | ACCTCCGA | 0.253 ± 0.033
141 | CACACGTC | 0.4359 ± 0.0027
142 | GAGGTGCA | 0.367 ± 0.0099
143 | TCACCCCA | 0.277 ± 0.028
144 | TACCTACA | -0.2971 ± 0.00036
145 | CTATGCAC | -0.129 ± 0.042
146 | CTGACTCC | -0.143 ± 0.047
147 | CGCCGCAA | -0.0674 ± 0.0034
148 | ATCAGGTG | 0.404 ± 0.0092
149 | CTGTGGAC | -0.104 ± 0.0043
150 | ACATATGA | 0.0313 ± 0.063

Row | Sequence | PBM E-score of 8-mer
151 | ACACCCAG | 0.339 ± 0.021
152 | GGTCGCAA | 0.205 ± 0.0044
153 | AGTGTGGA | 0.354 ± 0.0036
154 | CTTCTGGC | -0.0431 ± 0.0062
155 | CTGTGACA | 0.3356 ± 0.0016
156 | GTGTGTTA | 0.274 ± 0.012
157 | CAGTTCAC | 0.226 ± 0.023
158 | CCTAATAG | -0.122 ± 0.052
159 | ATTTTTGA | -0.289 ± 0.044
160 | CGTGTCCA | 0.00534 ± 0.099
161 | TTGCGAAA | 0.349 ± 0.034
162 | ACTCCTCG | 0.219 ± 0.032
163 | ACGGTGTA | 0.16 ± 0.0067
164 | AACGTGTA | 0.156 ± 0.04
165 | GCTACAGC | -0.2 ± 0.12
166 | AAAGACGT | -0.108 ± 0.008
167 | CACGTGAA | 0.176 ± 0.044
168 | AGATAGAT | -0.217 ± 0.015
169 | ACGTGTCC | 0.0892 ± 0.034
170 | GGCGACCC | -0.0415 ± 0.017
171 | CCATCTCG | -0.0242 ± 0.099
172 | ACTATGCT | 0.00416 ± 0.025

From the supplement of paper PMC4166925
